About 2,000 (36%) of roughly 5,500 compounds were called active. Another 18% or so got no clear call; they are omitted. Rule as the data show it: active = normalized growth mostly below about 0.91 (no sharp cut-off); inconclusive = no clear call, values can overlap the other calls; inactive = mostly above about 0.92. The list shows a part of the results.
Experiment: chemical genetic growth profiling, strain panel (AID 1159580);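 also: tested at 20 µM; growth read once vehicle control cultures reached saturation at 30 °C; 1 = growth at the plate median or of vehicle wells; lower values mean less growth of the strain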
Conditions: S. cerevisiae deletion strains, growth OD

Measured: normalized growth

Cc1cc(Br)c(NC(=O)C(Cl)(Cl)Cl)c(Br)c1
inactive: locus YDL101C, strain DUN1, active compounds read low 0.936 | locus YDR150W, strain NUM1, active compounds read low 0.909 | locus YEL061C, strain CIN8, active compounds read low 0.93 | locus YJR043C, strain POL32, active compounds read low 0.927 | locus YJR075W, strain HOC1, active compounds read low 0.923 | locus YKL190W, strain CNB1, active compounds read low 0.958 | locus YML094W, strain GIM5, active compounds read low 0.944 | locus YMR263W, strain SAP30, active compounds read low 0.96 | locus YNL153C, strain GIM3, active compounds read low 0.947 | locus YNL298W, strain CLA4 (second series), active compounds read low 0.875 | locus YNR030W, strain Alg12, active compounds read low 0.938 | locus YPL055C, strain LGE1, active compounds read low 0.919 | locus YPL241C, strain CIN2, active compounds read low 0.939 | locus YPR135W, strain CTF4, active compounds read low 0.736
active: locus YAL013W, strain DEP1, active compounds read low 0.917 | locus YBR229C, strain ROT2, active compounds read low 0.911 | locus YGR078C, strain PAC10, active compounds read low 0.905 | locus YHR030C, strain SLT2, active compounds read low 0.592 | locus YHR087W, strain rtc3, active compounds read low 0.899 | locus YLR039C, strain RIC1, active compounds read low 0.538 | locus YLR058C, strain SHM2 (second series), active compounds read low 0.907 | locus YLR085C, strain ARP6, active compounds read low 0.73 | locus YLR262C, strain YPT6, active compounds read low 0.579 | locus YMR219W, strain ESC1, active compounds read low 0.933 | locus YMR307W, strain GAS1, active compounds read low 0.648 | locus YNL322C, strain KRE1, active compounds read low 0.94 | locus YOL006C, strain TOP1, active compounds read low 0.615

From PubChem BioAssay AID1159580 (chemical genetic matrix, 2015)
